# Compound activity from PubChem.
# Shiga inhibitor: A qHTS for Small Molecule Inhibitors of Shiga Toxin; Vero cells, Shiga toxin protein synthesis inhibition reporter; inhibition, % at 38.7 µM; 290,000 compounds, 9.2% hits; AID 2315, 2010; in the data active = inhibition mostly above about 28%, no sharp cut-off; inactive = mostly below about 43%; also: 0% is about no effect
# LmPK inhibitor: qHTS Assay for Inhibitors of Leishmania Mexicana Pyruvate Kinase (LmPK); purified LmPK, Kinase-Glo ATP luminescence, 1 h; Q27686; AID 1721, 2009; 290,000 compounds, 0.37% hits; Potency, µM (series often up to 57.5 µM), for the others: at the top dose activity change, negative = inhibition, hits mostly inhibitors; active = well fitted curve in the direction sought with a large enough effect; inconclusive = small, poorly fitted or top-dose-only effect, or another doubt; inactive = no such curve, though single readings can be large; an effect the other way counts as inactive or inconclusive; also: potency is read from the fitted curve at half-maximal effect; % is scaled to controls: 0 for no effect and ±100 for the full control effect
# Target sequence (Q27686 whole entry, looked up): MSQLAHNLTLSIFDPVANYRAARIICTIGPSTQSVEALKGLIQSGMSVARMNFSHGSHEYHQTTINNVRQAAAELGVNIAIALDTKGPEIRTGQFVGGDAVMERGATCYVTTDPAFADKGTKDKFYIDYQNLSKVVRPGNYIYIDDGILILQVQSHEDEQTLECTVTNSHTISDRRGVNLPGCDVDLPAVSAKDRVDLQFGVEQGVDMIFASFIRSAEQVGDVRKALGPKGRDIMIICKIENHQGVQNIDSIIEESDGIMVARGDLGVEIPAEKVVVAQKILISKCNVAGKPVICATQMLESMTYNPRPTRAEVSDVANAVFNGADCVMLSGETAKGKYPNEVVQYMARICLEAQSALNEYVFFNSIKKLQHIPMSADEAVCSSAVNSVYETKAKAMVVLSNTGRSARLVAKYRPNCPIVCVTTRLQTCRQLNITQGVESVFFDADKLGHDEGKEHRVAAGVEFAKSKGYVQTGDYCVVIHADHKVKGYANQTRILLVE
#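 Screened at intermediate enzyme activity to detect both inhibitors and activators: LmPK at 0.1 nM, with a 0.5 nM enzyme column as activation reference. PEP 0.5 mM, ADP 0.1 mM; ATP detected by luminescence after 1 h.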
# NS1 inh: qHTS Assay for Inhibitors of Influenza NS1 Protein Function | Potency, µM (highest dose often 46.1 µM), for the others: at the top dose activity, positive = more growth | 270,000 compounds, 0.4% hits | AID 2326, 2010; also: potency is read from the fitted curve at half-maximal effect; actives are rising curves; nearly all actives have a fitted effect of over 50% in size
#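 Compounds were scored for reversing the slow growth caused by influenza A NS1 in S. cerevisiae, measured by optical density at 600 nm. Assay medium contained 2% galactose at pH 6.0; NS1-free yeast of the same strain were the positive control.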
# TbPYK inhibitor: qHTS of Trypanosoma Brucei Inhibitors; TbPYK enzyme, Kinase-Glo Plus ATP luminescence, 45 min; Potency, µM (series often up to 76.8 µM), inactives show at the highest dose activity, negative = inhibition, usual class: inhibitors; 410,000 compounds, 0.12% hits; active = well fitted curve in the direction sought with a large enough effect; inconclusive = small, poorly fitted or top-dose-only effect, or another doubt; inactive = no such curve, though single readings can be large; an effect the other way counts as inactive or inconclusive; also: potency is read from the fitted curve at half-maximal effect; % is scaled to controls: 0 for no effect and ±100 for the full control effect; nearly all actives have a fitted effect of over 50% in size
#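 Luminescence from Kinase-Glo Plus, added after a 45-minute room-temperature reaction, served as the end-point read-out. The enzyme and substrate were preincubated with compound before ADP (130 uM final) initiated turnover. Concentration-effect curves came from normalized qHTS data.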
# CHX counter: Cycloheximide Counterscreen for Small Molecule Inhibitors of Shiga Toxin | max response, % | cell reporter, cycloheximide protein synthesis inhibition counterscreen | 300,000 compounds, 12% hits; in the data active = max response mostly above about 13%, no sharp cut-off; inactive = mostly below about 14%; also: read at 38.3 µM for the half of the compounds with a filed dose; 0% is about no effect
# SARS PLpro yeast: qHTS of Yeast-based Assay for SARS-CoV PLP | S. cerevisiae expressing SARS-CoV PLpro, growth rescue | Potency, µM (top dose mostly 32.9 µM), inactives show at the highest dose activity, positive = growth rescue, hits mostly activators | 330,000 compounds, 0.19% hits | AID 485353, 2010; also: potency is read from the fitted curve at half-maximal effect; 0% is about no effect; nearly all actives have a fitted effect of over 55% in size
# * marks the source's active call; other numbers are inactive results; ? = inconclusive; . = no result given; + = active, no number; [ ] = remark or other dose. This excerpt belongs to a sample that is enriched for hits. Unless noted, calls follow the shape of the full dose curve.
SMILES,Shiga inhibitor,LmPK inhibitor,NS1 inh,TbPYK inhibitor,CHX counter,SARS PLpro yeast
c1ccc(-c2nnc(-c3ccccn3)nc2NC2CCCCC2)cc1,19,-8%,-151%,3%,24,-50%
O=C(Nc1nc2ccccc2[nH]1)c1ccc(Cl)c([N+](=O)[O-])c1,116*,-3%,.,-2%,37*,0%
CCC1(C)Cc2c(sc3nc(SCC(=O)O)[nH]c(=O)c23)CO1 (centres undefined),11,18µM*,10%,?,-4,1%
COc1ccc(OC)c(Cc2nnc(CCC(=O)N3CCCCC3)o2)c1,73*,-1%,-5%,-3%,22*,-1%
O=C(NCCc1ccccc1)c1ccc2nc(N3CCOCC3)sc2c1,14,-3%,-7%,1%,12*,-2%
c1ccc(COc2cccc(CNCc3ccccn3)c2)cc1,65*,-2%,9%,-1%,34*,1%
Cc1ccc(C)n1-c1ccc(C(=O)NN=C2CCCC2)cc1,26,0%,16%,-14%,8,-1%
Cn1cccc1C(=O)OCC(=O)Nc1sccc1C#N,.,.,.,0%,.,-3%
Cc1ccc(NC(=S)N/N=C/c2ccc([N+](=O)[O-])s2)cc1,+,-2%,-37%,-1%,47*,-127%
C=Cc1ccc(CSc2nnc(C)n3c2cc2occc23)cc1,.,.,.,1%,.,.
Cc1ccc(NC(=O)O/N=C/c2ccc(N(C)C)cc2)cc1,22,5%,-9%,-9%,21*,1%
O=C(C[C@@H]1C/C=C/CC[C@@H](Cc2ccc(F)cc2)C(=O)OC[C@H](Cc2ccccc2)NC1=O)N[C@H](CO)Cc1ccccc1,.,.,.,-8%,.,-6%
CSc1ccccc1OCc1cc(C(=O)N2CCC[C@H]2C(N)=O)no1,28,1%,-26%,-7%,18,16%
CCNC(=S)N/N=C/c1cccc(C)c1,56*,-5%,-5%,-1%,37*,-27%
Cc1cccn2cc(-c3ccc4c(c3)NC(=O)CO4)nc12,61*,-4%,-3%,-13%,31*,-1%
COc1ccc(Cl)cc1NC(=O)C(C)n1c(=O)cc(C(F)(F)F)c2c(C)nn(C)c21 (centres undefined),.,.,.,3%,.,.
CC(C)(C)c1csc(NC(=O)c2ccccc2O)n1,39*,-9%,-136%,-1%,32*,-23%
CCOc1cc2sc(N3CCC(C(=O)Nc4ccc(C)cc4)CC3)nc2cc1Br,149*,.,.,-18%,55*,.
Nc1ccc2nn(-c3cc([N+](=O)[O-])ccc3O)nc2c1,-3,0%,8%,-3%,7,0%
O=C(C1CCCC1)N1CCC(CC2CC(c3ccc(Cl)cc3)=NO2)(C(=O)NCC2CCCCC2)CC1 (centres undefined),-8,7%,24%,2%,3,-10%
O=C(Cc1ccccc1)Nc1cccc(-c2nnc(-c3ccco3)o2)c1,86*,1%,-6%,-8%,30*,-13%
O=C(CSc1nnc(Cc2ccccc2)o1)c1ccc(F)cc1,19,2%,-2%,1%,8.0*,0%
Cc1ccccc1S(=O)(=O)NC(=O)C1(C)CCN1C(=O)c1ccccc1CCc1ccccc1 (centres undefined),.,.,.,-9%,.,.
S=C(NCCc1ccccn1)NC1CC2CCC1C2 (centres undefined),43,0%,-5%,-3%,27*,9%
O=S(=O)(N/N=C\c1cn(-c2ccccc2)nc1-c1ccccc1)c1ccccc1,17,1%,-6%,-6%,13,7%
SMILES,Shiga inhibitor,LmPK inhibitor,NS1 inh,TbPYK inhibitor,CHX counter,SARS PLpro yeast
CCCN(C(=O)c1ccco1)c1nnc(-c2cccc(C)c2)s1,72*,-1%,2%,0%,61*,-1%
CCCCNC(=O)CSc1nc2ccccc2nc1Cc1ccc(Cl)cc1,.,.,.,3%,.,.
CS(=O)(=O)c1ccc2nc(NC(=O)CC3CCCC3)sc2c1,53*,1%,4%,-5%,24*,-1%
O=C(O)c1ccc2nc(-c3ccccc3)c(-c3ccccc3)nc2c1,65*,-2%,-23%,0%,56*,-14%
COc1cc(C)cc2oc(=O)c(CC(=O)NCCc3ccc(Cl)cc3)c(C)c12,.,.,.,4%,.,.
O=C(N/N=C/c1cccnc1)c1ccc(Cn2cc([N+](=O)[O-])cn2)o1,3,1%,.,-2%,-6,1%
Cc1nc(NCc2ccccn2)c2ccccc2n1,-1,3%,2%,-16%,8,2%
CN(C)C(CNC(=O)c1cccc(S(=O)(=O)Nc2ccc(SC(F)F)cc2)c1)c1ccccc1 (centres undefined),.,.,.,-8%,.,.
O=C(/C=C/c1ccccc1Cl)Nc1ccc(Cl)cn1,48*,13%,.,3%,23,0%
COC(=O)c1ccc(N2CCC(C)CC2)c(N)c1,45,-2%,-9%,-28%,38*,0%
COc1ccc(NC(=O)CC(=O)Nc2ccc(OC)cc2)cc1,.,.,.,-1%,.,.
CCCCc1nc2cc(C(=O)NCc3nccn3CC)ccc2o1,37*,-2%,-3%,7%,50*,3%
N/C(=N\OC(=O)C12CC3CC(CC(C3)C1)C2)c1ccncc1,28,0%,-3%,4%,7,4%
CC(=O)c1cccc(OCc2cc(C(=O)N(C)CCc3ccccn3)no2)c1,37,-4%,0%,0%,15*,-1%
CCOCCCNC(=O)C(c1ccc(C)cc1)N(Cc1ccc2c(c1)OCO2)C(=O)c1ccccc1O (centres undefined),.,.,.,-5%,.,.
Cc1nc(N)sc1C(=O)N/N=C/c1ccco1,2,-14%,14%,-2%,-4,12%
c1ccc(-c2cc(N3CCCCCC3)n[nH]2)cc1,151*,-2%,?,?,48*,0%
CCc1ccccc1NS(=O)(=O)c1cc2c3c(c1)CCN3C(=O)CC2,.,.,.,5%,.,-3%
N#CC1=C(N)Oc2cc3ccccc3cc2C1c1cccnc1 (centres undefined),-12,3%,-8%,-5%,-7,14%
Cc1cc2c3c(c1)C(C)CC(C)(C)N3C(=O)C2=C(C#N)C#N (centres undefined),7,-9%,0%,4%,-3,-2%
COc1ccc(N=Cc2c(O)n(CC3CCCO3)c(=O)[nH]c2=O)cc1 (centres undefined),28,-2%,-8%,0%,11*,4%
CN(Cc1ccccc1)C(=O)COC(=O)c1ccc(Cl)c(N)c1,67*,5%,7%,3%,51*,10%
Cc1ncoc1C(=O)Nc1cccc(Cl)c1C,15,-3%,-4%,-1%,16*,1%
